Laboratory results published in the supplement of paper PMC8371130.
Counter-ions that a name gives are not always drawn.

Test system: HL-1
Assay: relative cell viability (CellTiter-Glo) vs DMSO control (% of DMSO control); higher = more viable cells
Conditions: oxygen condition: hypoxia 48 h (1% O2) + reoxygenation 24 h; 40 nM
In short: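 In 384-well plates, 1000 HL-1 mouse atrial cardiomyocytes per well were plated with compounds at 40, 200, 1000 or 5000 nM in 0.01% DMSO. Hypoxia at 1% O2 for 48 h began one day later and was followed by 24 h of reoxygenation, with parallel plates held in normoxia. CellTiter-Glo luminescence gave cell viability relative to vehicle-treated control cells.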

Row | SMILES | relative cell viability
1 | O=C(CCCN1CC=C(n2c(=O)[nH]c3ccccc32)CC1)c1ccc(F)cc1 [Droperidol] | 94.9
2 | Cc1ccc(C)c(OCCCC(C)(C)C(=O)O)c1 [Gemfibrozil] | 98.5
3 | CC(C)[C@H](N)C(=O)OCC(CO)OCn1cnc2c(=O)nc(N)[nH]c21 (stereo partly drawn) [valganciclovir hydrochloride] | 107
4 | CCCCCN(C)CCC(O)(P(=O)(O)O)P(=O)(O)O [Ibandronate sodium] | 100
5 | CN(C)CCC(c1ccccc1)c1ccccn1 (stereo not drawn) [Pheniramine Maleate] | 102
6 | O=C1c2c(O)ccc(O)c2C(=O)c2c(NCCNCCO)ccc(NCCNCCO)c21 [Mitoxantrone Hydrochloride] | 4.78
7 | CCN(CC)CCNC(=O)c1c(C)[nH]c(/C=C2\C(=O)Nc3ccc(F)cc32)c1C [Sunitinib Malate] | 106
8 | CCCc1nn(C)c2c(=O)[nH]c(-c3cc(S(=O)(=O)N4CCN(C)CC4)ccc3OCC)nc12 [Sildenafil citrate] | 99.7
9 | CCCCOc1ccc(OCCCN2CCOCC2)cc1 [Pramoxine HCl] | 106
10 | COc1ccc(CN2CCN(C(c3ccc(F)cc3)c3ccc(F)cc3)CC2)c(OC)c1OC [Lomerizine HCl] | 96.9
11 | COc1ccc(-c2nc3cc(C4=NNC(=O)CC4C)ccc3[nH]2)cc1 (stereo not drawn) [Pimobendan] | 107
12 | NS(=O)(=O)c1cc2c(cc1Cl)N=C(CSCc1ccccc1)NS2(=O)=O [Benzthiazide] | 103
13 | CNC[C@@H](O)c1ccc(O)c(O)c1 [L-Adrenaline] | 102
14 | CO[C@H]1C(=O)[C@]2(C)[C@@H](OC)C[C@H]3OC[C@@]3(OC(C)=O)[C@H]2[C@H](OC(=O)c2ccccc2)[C@]2(O)C[C@H](OC(=O)[C@H](O)[C@@H](NC(=O)OC(C)(C)C)c3ccccc3)C(C)=C1C2(C)C [Cabazitaxel] | 32.1
15 | OCC(CO)N[C@H]1C[C@](O)(CO)[C@@H](O)[C@H](O)[C@H]1O [Voglibose] | 109
16 | COc1ccc2c(c1OC)C(=O)O[C@@H]2[C@H]1c2c(cc3c(c2OC)OCO3)CCN1C [Noscapine HCl] | 97.5
17 | CCOC(=O)[C@H](CCc1ccccc1)N[C@H]1CS[C@H](c2cccs2)CN(CC(=O)O)C1=O [Temocapril HCl] | 102
18 | C#C[C@]1(O)CC[C@H]2[C@@H]3CCc4cc(O)ccc4[C@H]3CC[C@@]21C [Ethinyl Estradiol] | 104
19 | CNNCc1ccc(C(=O)NC(C)C)cc1 [Procarbazine HCl] | 109
20 | O=C1O[C@H]([C@@H](O)CO)C([O-])=C1O.[Na+] [Sodium ascorbate] | 99.7

Row | SMILES | relative cell viability
21 | CCOc1ccc2nc(S(N)(=O)=O)sc2c1 [Ethoxzolamide] | 100
22 | CC(CCc1ccc(O)cc1)NCC(O)c1ccc(O)cc1 (stereo not drawn) [Ractopamine HCl] | 103
23 | CCN[C@H]1CN(CCCOC)S(=O)(=O)c2sc(S(N)(=O)=O)cc21 [Brinzolamide] | 101
24 | COC(=O)CCc1ccc(OCC(O)CNC(C)C)cc1 (stereo not drawn) [Esmolol HCl] | 103
25 | CNC1CCCN(c2c(F)cc3c(=O)c(C(=O)O)cn(C4CC4)c3c2OC)C1 (stereo not drawn) [Balofloxacin] | 103
26 | C[C@H](N[C@@H](CCc1ccccc1)C(=O)O)C(=O)N1CCC[C@H]1C(=O)O [Enalaprilat dihydrate] | 104
27 | O=S(=O)(O)CCS [Mesna] | 105
28 | Cl.N=C(N)NCCC[C@H](N)C(=O)O [L-Arginine HCl] | 97.5
29 | O=C1CCc2cc(OCCCCc3nnnn3C3CCCCC3)ccc2N1 [Cilostazol] | 107
30 | CCCC(CCC)C(=O)O[C@H]1C[C@H]2CC[C@@H](C1)[N+]2(C)C [Anisotropine Methylbromide] | 104
31 | CCCc1nc(C(C)(C)O)c(C(=O)OCc2oc(=O)oc2C)n1Cc1ccc(-c2ccccc2-c2nnn[nH]2)cc1 [Olmesartan medoxomil] | 93.8
32 | CN1CCOC(c2ccccc2)c2ccccc2C1 (stereo not drawn) [Nefopam HCl] | 95.1
33 | CCOC(=O)c1ccc(OC(=O)CCCCCNC(=N)N)cc1 [Gabexate mesylate] | 107
34 | NCCS [Cysteamine HCl] | 101
35 | CC(C)C[C@H](NC(=O)[C@@H](O)[C@H](N)Cc1ccccc1)C(=O)O [Ubenimex] | 99.1
36 | CC1CCc2cc(F)cc3c(=O)c(C(=O)O)cn1c23 (stereo not drawn) [Flumequine] | 104
37 | COC(=O)C1=C(C)NC(C)=C(C(=O)OC(C)C)C1c1cccc2nonc12 (stereo not drawn) [Isradipine] | 106
38 | CC1(C)Cc2c(-c3ccccc3)c(-c3ccc(Cl)cc3)c(CC(=O)O)n2C1 [Licofelone] | 97.3
39 | C#C[C@]1(O)CC[C@H]2[C@@H]3CCc4cc(OC)ccc4[C@H]3CC[C@@]21C [Mestranol] | 101

Same assay, conditions: oxygen condition: hypoxia 48 h (1% O2) + reoxygenation 24 h; 200 nM

Row | SMILES | relative cell viability
40 | O=C(CCCN1CC=C(n2c(=O)[nH]c3ccccc32)CC1)c1ccc(F)cc1 [Droperidol] | 102
41 | Cc1ccc(C)c(OCCCC(C)(C)C(=O)O)c1 [Gemfibrozil] | 104
42 | CC(C)[C@H](N)C(=O)OCC(CO)OCn1cnc2c(=O)nc(N)[nH]c21 (stereo partly drawn) [valganciclovir hydrochloride] | 107
43 | CCCCCN(C)CCC(O)(P(=O)(O)O)P(=O)(O)O [Ibandronate sodium] | 95.3
44 | CN(C)CCC(c1ccccc1)c1ccccn1 (stereo not drawn) [Pheniramine Maleate] | 103
45 | O=C1c2c(O)ccc(O)c2C(=O)c2c(NCCNCCO)ccc(NCCNCCO)c21 [Mitoxantrone Hydrochloride] | 4.55
46 | CCN(CC)CCNC(=O)c1c(C)[nH]c(/C=C2\C(=O)Nc3ccc(F)cc32)c1C [Sunitinib Malate] | 109
47 | CCCc1nn(C)c2c(=O)[nH]c(-c3cc(S(=O)(=O)N4CCN(C)CC4)ccc3OCC)nc12 [Sildenafil citrate] | 102
48 | CCCCOc1ccc(OCCCN2CCOCC2)cc1 [Pramoxine HCl] | 110
49 | COc1ccc(CN2CCN(C(c3ccc(F)cc3)c3ccc(F)cc3)CC2)c(OC)c1OC [Lomerizine HCl] | 105
50 | COc1ccc(-c2nc3cc(C4=NNC(=O)CC4C)ccc3[nH]2)cc1 (stereo not drawn) [Pimobendan] | 108
51 | NS(=O)(=O)c1cc2c(cc1Cl)N=C(CSCc1ccccc1)NS2(=O)=O [Benzthiazide] | 99.8
52 | CNC[C@@H](O)c1ccc(O)c(O)c1 [L-Adrenaline] | 99.7
53 | CO[C@H]1C(=O)[C@]2(C)[C@@H](OC)C[C@H]3OC[C@@]3(OC(C)=O)[C@H]2[C@H](OC(=O)c2ccccc2)[C@]2(O)C[C@H](OC(=O)[C@H](O)[C@@H](NC(=O)OC(C)(C)C)c3ccccc3)C(C)=C1C2(C)C [Cabazitaxel] | 34.3
54 | OCC(CO)N[C@H]1C[C@](O)(CO)[C@@H](O)[C@H](O)[C@H]1O [Voglibose] | 117
55 | COc1ccc2c(c1OC)C(=O)O[C@@H]2[C@H]1c2c(cc3c(c2OC)OCO3)CCN1C [Noscapine HCl] | 98
56 | CCOC(=O)[C@H](CCc1ccccc1)N[C@H]1CS[C@H](c2cccs2)CN(CC(=O)O)C1=O [Temocapril HCl] | 102
57 | C#C[C@]1(O)CC[C@H]2[C@@H]3CCc4cc(O)ccc4[C@H]3CC[C@@]21C [Ethinyl Estradiol] | 104
58 | CNNCc1ccc(C(=O)NC(C)C)cc1 [Procarbazine HCl] | 101
59 | O=C1O[C@H]([C@@H](O)CO)C([O-])=C1O.[Na+] [Sodium ascorbate] | 101

Row | SMILES | relative cell viability
60 | CCOc1ccc2nc(S(N)(=O)=O)sc2c1 [Ethoxzolamide] | 101
61 | CC(CCc1ccc(O)cc1)NCC(O)c1ccc(O)cc1 (stereo not drawn) [Ractopamine HCl] | 100
62 | CCN[C@H]1CN(CCCOC)S(=O)(=O)c2sc(S(N)(=O)=O)cc21 [Brinzolamide] | 84.5
63 | COC(=O)CCc1ccc(OCC(O)CNC(C)C)cc1 (stereo not drawn) [Esmolol HCl] | 104
64 | CNC1CCCN(c2c(F)cc3c(=O)c(C(=O)O)cn(C4CC4)c3c2OC)C1 (stereo not drawn) [Balofloxacin] | 93.5
65 | C[C@H](N[C@@H](CCc1ccccc1)C(=O)O)C(=O)N1CCC[C@H]1C(=O)O [Enalaprilat dihydrate] | 106
66 | O=S(=O)(O)CCS [Mesna] | 102
67 | Cl.N=C(N)NCCC[C@H](N)C(=O)O [L-Arginine HCl] | 104
68 | O=C1CCc2cc(OCCCCc3nnnn3C3CCCCC3)ccc2N1 [Cilostazol] | 107
69 | CCCC(CCC)C(=O)O[C@H]1C[C@H]2CC[C@@H](C1)[N+]2(C)C [Anisotropine Methylbromide] | 101
70 | CCCc1nc(C(C)(C)O)c(C(=O)OCc2oc(=O)oc2C)n1Cc1ccc(-c2ccccc2-c2nnn[nH]2)cc1 [Olmesartan medoxomil] | 99.2
71 | CN1CCOC(c2ccccc2)c2ccccc2C1 (stereo not drawn) [Nefopam HCl] | 74.3
72 | CCOC(=O)c1ccc(OC(=O)CCCCCNC(=N)N)cc1 [Gabexate mesylate] | 105
73 | NCCS [Cysteamine HCl] | 108
74 | CC(C)C[C@H](NC(=O)[C@@H](O)[C@H](N)Cc1ccccc1)C(=O)O [Ubenimex] | 95.6
75 | CC1CCc2cc(F)cc3c(=O)c(C(=O)O)cn1c23 (stereo not drawn) [Flumequine] | 98.4
76 | COC(=O)C1=C(C)NC(C)=C(C(=O)OC(C)C)C1c1cccc2nonc12 (stereo not drawn) [Isradipine] | 111
77 | CC1(C)Cc2c(-c3ccccc3)c(-c3ccc(Cl)cc3)c(CC(=O)O)n2C1 [Licofelone] | 94.8
78 | C#C[C@]1(O)CC[C@H]2[C@@H]3CCc4cc(OC)ccc4[C@H]3CC[C@@]21C [Mestranol] | 106
